According to PubChem BioAssay AID651548 (Broad Institute, 2012):
The campaign covered roughly 57,000 compounds. About 200 (0.35%) were called active. Shown is part of a subset that was picked to be rich in actives. Unmarked numbers belong to inactive results.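 Rule for the calls: active = mean inhibition of replicates at least 50% and every single replicate also reaching 50%; inconclusive = mean inhibition at least 50% but some replicate falls below 50%; inactive = mean inhibition under 50%.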

What follows are compounds tested against Histone-lysine N-methyltransferase EZH2 (Homo sapiens) (UniProt Q15910) (assay: EZH2/PRC2 methyltransferase inhibitors, primary screen, biochemical, DELFIA time-resolved fluorescence, single point (AID 651548;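 note: dimethyl H3K27 on biotinylated H3 21-44 peptide detected by antibody; plate controls were median neutral control wells for no effect and median positive control wells for full effect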)). Settings: PRC2 H3K27 methylation, DELFIA TRF, 1 h; at 12.5 µM; stronger effect = higher value.
Sequence of Histone-lysine N-methyltransferase EZH2 (Homo sapiens) (Q15910 whole entry, looked up): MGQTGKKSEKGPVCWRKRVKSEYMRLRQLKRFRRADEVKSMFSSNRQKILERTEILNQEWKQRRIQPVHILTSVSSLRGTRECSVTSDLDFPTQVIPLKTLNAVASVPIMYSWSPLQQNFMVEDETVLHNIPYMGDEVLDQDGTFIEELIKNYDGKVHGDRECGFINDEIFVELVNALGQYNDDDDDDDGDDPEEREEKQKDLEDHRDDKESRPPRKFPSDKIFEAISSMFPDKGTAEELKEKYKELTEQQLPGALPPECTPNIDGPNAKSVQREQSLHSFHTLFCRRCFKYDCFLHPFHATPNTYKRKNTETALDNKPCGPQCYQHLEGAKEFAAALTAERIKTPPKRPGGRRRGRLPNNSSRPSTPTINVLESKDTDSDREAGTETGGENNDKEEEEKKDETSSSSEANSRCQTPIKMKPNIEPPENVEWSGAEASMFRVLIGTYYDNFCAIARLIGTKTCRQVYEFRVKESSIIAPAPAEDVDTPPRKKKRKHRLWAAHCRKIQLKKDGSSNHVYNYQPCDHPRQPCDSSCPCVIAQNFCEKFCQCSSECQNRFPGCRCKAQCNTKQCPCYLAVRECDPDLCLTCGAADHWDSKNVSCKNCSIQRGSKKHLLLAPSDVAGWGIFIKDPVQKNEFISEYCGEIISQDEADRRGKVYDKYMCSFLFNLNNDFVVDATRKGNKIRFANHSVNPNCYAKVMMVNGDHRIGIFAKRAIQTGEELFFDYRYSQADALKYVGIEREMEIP
Compound C[C@H]1CN([C@@H](C)CO)S(=O)(=O)c2ccc(-c3cccnc3)cc2O[C@H]1CN(C)C(=O)C1CCCCC1 has an inhibition of 0.754%. With CC(C)NC(=O)Nc1ccc2c(c1)CC(=O)N([C@H](C)CO)C[C@H](C)[C@@H](CN(C)C(=O)Nc1ccc(F)cc1)O2 the inhibition was -14.2%. For COc1cccc(S(=O)(=O)Nc2ccc3c(c2)[C@@H]2C[C@@H](CC(=O)NCc4ccc(Cl)cc4)O[C@H](CO)[C@@H]2O3)c1, the inhibition was -2.95%. For C[C@@H]1CN([C@H](C)CO)C(=O)c2cccc(NC(=O)CCCCCC(=O)Nc3ccccc3N)c2O[C@H]1CN(C)Cc1ccc(Oc2ccccc2)cc1, the inhibition was -2.58%. Compound CCCNC(=O)Nc1ccc2c(c1)OC[C@@H](C)N(CCC)C[C@H](C)[C@@H](OC)CN(C)C2=O has an inhibition of 0.898%. In the case of OC[C@@]1(O)CO[C@H](OC[C@H]2O[C@@H](OC(CCCCc3ccc(O)cc3)CCc3ccc(O)cc3)[C@H](O[C@H]3OC[C@](O)(CO)[C@H]3O)[C@@H](O)[C@@H]2O)[C@@H]1O (some centres not stated), the inhibition was 99% (active). In the case of C[C@@H]1CN([C@H](C)CO)S(=O)(=O)c2ccc(C#CCC3CCCC3)cc2O[C@H]1CN(C)Cc1ccc(C(=O)O)cc1, the inhibition was 58.1% (active). Work on O=C(Nc1ccccc1)N[C@H]1CC[C@H](CCNC(=O)c2ccccc2F)O[C@H]1CO yielded an inhibition of -1.66%. CCC(=O)Nc1ccc2c(c1)OC[C@@H](C)N(Cc1cncnc1)C[C@H](C)[C@@H](OC)CN(C)C2=O gave an inhibition of -1.64%. COCCNC(=O)C[C@H]1CC[C@H](NS(=O)(=O)c2ccc(C)cc2)[C@@H](CO)O1 was tested, and the inhibition was -9.8%. C[C@H](NC(=O)C[C@@H]1C[C@@H]2c3cc(NC(=O)Nc4ccc(C(F)(F)F)cc4)ccc3O[C@@H]2[C@H](CO)O1)c1ccccc1 gave an inhibition of -10.9%. Work on O=C(N[C@H]1CC[C@@H](CCNC(=O)C2CCC2)O[C@@H]1CO)c1ccncc1 yielded an inhibition of -3.82%. O=C(C[C@@H]1CC[C@@H](NC(=O)c2ccc3c(c2)OCO3)[C@H](CO)O1)NCc1ccc(Cl)cc1 gave an inhibition of 11.8%. In the case of O=C(C[C@H]1C=C[C@H](NC(=O)Nc2ccc(C(F)(F)F)cc2)[C@@H](CO)O1)NCCN1CCCC1, the inhibition was 11.8%. CN(C)Cc1cn(CC[C@H]2CC[C@H](NC(=O)Nc3ccccc3F)[C@@H](CO)O2)nn1 was tested, and the inhibition was 24.4%. In the case of CC(C)NC(=O)N[C@@H]1CC[C@H](CC(=O)NC2Cc3ccccc3C2)O[C@H]1CO, the inhibition was -19.2%. COc1cccc(NC(=O)Nc2ccc3c(c2)C(=O)N(C)C[C@@H](OC)[C@H](C)CN(CC2CC2)[C@H](C)CO3)c1 was tested, and the inhibition was -8.45%. O=C(C[C@@H]1C[C@@H]2c3cc(NS(=O)(=O)c4ccc(F)cc4)ccc3O[C@@H]2[C@H](CO)O1)NCc1cc(F)ccc1F showed an inhibition of 17%. O=C(C[C@@H]1C[C@@H]2c3cc(NC(=O)C4CCC4)ccc3O[C@@H]2[C@@H](CO)O1)NCCN1CCCCC1 showed an inhibition of -3.85%. Work on O=C(C[C@H]1C=C[C@@H](NC(=O)c2ccc(F)cc2)[C@@H](CO)O1)NCCc1ccncc1 yielded an inhibition of -4.57%. Compound COCC(=O)Nc1ccc2c(c1)C(=O)N(C)C[C@H](OC)[C@@H](C)CN(CC1CC1)[C@@H](C)CO2 has an inhibition of 9.52%. In the case of O=C(C[C@@H]1C[C@@H]2c3cc(NC(=O)Nc4ccccc4F)ccc3O[C@@H]2[C@@H](CO)O1)NCCc1ccccc1, the inhibition was -11.7%. In the case of CCNC(=O)C[C@@H]1CC[C@@H](NC(=O)NC2CCCCC2)[C@H](CO)O1, the inhibition was -1.26%. Compound COc1ccccc1NC(=O)N[C@H]1CC[C@H](CCNS(=O)(=O)c2ccc(Cl)cc2)O[C@H]1CO has an inhibition of 47.2%. O=C(C[C@H]1C[C@H]2c3cc(NC(=O)CC4CC4)ccc3O[C@H]2[C@H](CO)O1)NCc1ccccc1 showed an inhibition of -28.9%. For CCCNC(=O)C[C@H]1C[C@@H]2c3cc(NC(=O)NC4CCCC4)ccc3O[C@@H]2[C@@H](CO)O1, the inhibition was 5.85%. Work on CCC(=O)N(C)C[C@H]1Oc2cc(C#CC3CC3)ccc2S(=O)(=O)N([C@H](C)CO)C[C@H]1C yielded an inhibition of -6.49%. With CCC(=O)N1C[C@@H](C)[C@H](OC)CN(C)C(=O)c2ccc(NC(=O)c3cc(C)on3)cc2OC[C@H]1C the inhibition was 7.38%. CO[C@@H]1CN(C)C(=O)c2cc(NC(=O)c3ccccc3F)ccc2OC[C@H](C)N(C(C)=O)C[C@@H]1C was tested, and the inhibition was -5.74%. For CCC(=O)N1C[C@@H](C)[C@H](OC)CN(C)C(=O)c2ccc(NC(=O)NC(C)C)cc2OC[C@H]1C, the inhibition was 5.57%. In the case of C[C@H]1CN([C@@H](C)CO)C(=O)c2cccc(NC(=O)Nc3ccccc3)c2O[C@H]1CN(C)Cc1ccc(C(F)(F)F)cc1, the inhibition was -14.8%. O=C(Nc1ccccc1F)N[C@H]1C=C[C@H](CC(=O)N2CCCCC2)O[C@H]1CO showed an inhibition of 11.6%. Compound CO[C@H]1CN(C)C(=O)c2cc(NS(=O)(=O)c3ccccc3)ccc2OC[C@H](C)NC[C@@H]1C has an inhibition of 3.07%. For CO[C@@H]1CN(C)C(=O)c2cc(NC(=O)NC3CCCCC3)ccc2OC[C@H](C)N(CC2CC2)C[C@H]1C, the inhibition was -6.48%. Compound O=S(=O)(NCC[C@H]1CC[C@@H](NS(=O)(=O)c2ccccc2Cl)[C@@H](CO)O1)c1ccc(Cl)cc1 has an inhibition of -8.5%. In the case of CC(C)NC(=O)N[C@@H]1C=C[C@@H](CC(=O)N2CCCCC2)O[C@@H]1CO, the inhibition was 7.89%. Compound O=C(C[C@@H]1C=C[C@H](NC(=O)C2CCC2)[C@@H](CO)O1)NCC1CC1 has an inhibition of 10.5%. C[C@H]1CN([C@@H](C)CO)S(=O)(=O)c2ccc(C#CC3CCCC3)cc2O[C@@H]1CN(C)C(=O)c1cccc(F)c1 was tested, and the inhibition was 14.8%. In the case of CN(C)C(=O)C[C@H]1C[C@H]2c3cc(NC(=O)Nc4ccc(C(F)(F)F)cc4)ccc3O[C@H]2[C@@H](CO)O1, the inhibition was -22.5%. In the case of O=C(C[C@H]1C[C@@H]2c3cc(NS(=O)(=O)c4ccc(F)cc4)ccc3O[C@@H]2[C@H](CO)O1)NCc1cccc(F)c1, the inhibition was -5.18%. Compound CN1CCN(C(=O)c2cc3c(c(-c4cccc(-c5ccc(C(=O)N(C)C)cc5)c4)n2)[C@@H](CCO)N([S@](=O)C(C)(C)C)C3)CC1 has an inhibition of -12.8%. With CCC(=O)N(C)C[C@H]1Oc2cc(C#CC3CCCC3)ccc2S(=O)(=O)N([C@H](C)CO)C[C@@H]1C the inhibition was 10%. In the case of CO[C@@H]1CN(C)C(=O)c2ccc(NC(=O)C3CCC3)cc2OC[C@H](C)N(C(=O)CN(C)C)C[C@H]1C, the inhibition was 0.087%. CO[C@@H]1CN(C)C(=O)c2cc(NC(=O)NC3CCCCC3)ccc2OC[C@@H](C)N(C(C)=O)C[C@H]1C was tested, and the inhibition was 0.307%. With COCC#Cc1cnc2c(c1)C(=O)N([C@H](C)CO)C[C@H](C)[C@H](CN(C)C(=O)Nc1cc(F)ccc1F)O2 the inhibition was 0.676%. O=C(C[C@H]1C=C[C@H](NC(=O)c2cnccn2)[C@@H](CO)O1)NCc1ccccc1F showed an inhibition of 4.44%. CCCN(C)C[C@H]1Oc2cc(C#CCC3CCCC3)ccc2S(=O)(=O)N([C@@H](C)CO)C[C@@H]1C gave an inhibition of 10.9%. Compound O=C(CN1CCOCC1)N[C@@H]1CC[C@@H](CCn2cc(C3CCCCC3)nn2)O[C@@H]1CO has an inhibition of 3.73%. With C[C@@H]1CN([C@@H](C)CO)C(=O)c2cc(C#CC3CCCCC3)cnc2O[C@@H]1CN(C)Cc1cncnc1 the inhibition was -2.95%. CCC(=O)Nc1ccc2c(c1)OC[C@H](C)N(CC1CCCCC1)C[C@@H](C)[C@H](OC)CN(C)C2=O gave an inhibition of -10.4%. For O=C(CN1CCOCC1)N[C@H]1CC[C@@H](CCNS(=O)(=O)c2ccccc2F)O[C@H]1CO, the inhibition was 0.878%. With CC(C)NC(=O)N[C@@H]1CC[C@H](CC(=O)NCCN2CCCC2)O[C@@H]1CO the inhibition was -11.4%. In the case of CN(C)CC(=O)N[C@@H]1CC[C@H](CCn2cc(C3CCCC3)nn2)O[C@H]1CO, the inhibition was -5.37%. CCCC(=O)Nc1ccc2c(c1)C(=O)N(C)C[C@@H](OC)[C@@H](C)CN(C(=O)CC)[C@H](C)CO2 gave an inhibition of 8.4%. For CCC(=O)Nc1ccc2c(c1)C(=O)N(C)C[C@H](OC)[C@@H](C)CN(Cc1cccnc1)[C@H](C)CO2, the inhibition was 2.36%. In the case of CC1=COC(O[C@@H]2O[C@H](CO)[C@@H](O)[C@H](O)[C@H]2O)C2C1CC(O)C2CO (some centres not stated), the inhibition was 58.6% (active). CO[C@H]1CN(C)C(=O)c2cc(NC(=O)C3CCCC3)ccc2OC[C@@H](C)N(C(=O)CC2CC2)C[C@@H]1C showed an inhibition of 4.88%. Work on O=C(C[C@@H]1C=C[C@H](NC(=O)Nc2ccc(C(F)(F)F)cc2)[C@H](CO)O1)NCc1cccc(F)c1 yielded an inhibition of -12.8%. Work on Cc1ccccc1S(=O)(=O)NCC[C@@H]1CC[C@@H](NS(=O)(=O)c2ccccc2C)[C@@H](CO)O1 yielded an inhibition of 6.69%. O=C(C[C@H]1C[C@@H]2c3cc(NC(=O)C4CCC4)ccc3O[C@@H]2[C@@H](CO)O1)NCCN1CCCCC1 gave an inhibition of 1.25%. Work on COc1ccc(CN2C[C@@H](C)[C@H](OC)CN(C)C(=O)c3cc(NC(C)=O)ccc3OC[C@@H]2C)cc1 yielded an inhibition of -2.6%. CN(C)C(=O)C[C@H]1CC[C@H](NC(=O)NC2CCCC2)[C@@H](CO)O1 showed an inhibition of 6.6%.
